Outcome and AC50 data for 16 compounds are collected here from PubChem BioAssay (EPA / NIEHS).

Each structure is given as a SMILES string. Where “and” joins values, the source holds several entries; their conditions need not be identical. Equal values may be shown once. Calls of active or inactive are those of the source. The calls were made as follows: active = hit-call score of the fitted dose curve at least 0.9, where 1 is the maximum; inactive = score below 0.9.

Conditions in all cases: primary human HUVEC with PBMC; actives raise or lower the signal
A short description of assay [1]: BSK_LPS_PGE2: BioMAP Diversity Plus: LPS Assay for Prostaglandin E2 (PGE2) Biomarker Activity (AID 2283082).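 As to AC50: secreted prostaglandin E2 measured by ELISA in LPS-stimulated co-culture.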 In outline: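 Primary human endothelial cells and blood mononuclear cells, co-cultured with LPS, receive test chemical; PGE2 ELISA follows at 24 h, with SRB-stained parallel cultures flagging cytotoxicity.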
Read-out in assay [2]: Macrophage colony-stimulating factor (MCSF), CSF1 (gene 1435)
The assay can be described thus: BSK_LPS_MCSF: BioMAP Diversity Plus: LPS Assay for Macrophage colony-stimulating factor (MCSF) Biomarker Activity (AID 2283083). In outline: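 Bidirectional fit versus DMSO of ELISA-measured M-CSF in co-cultured human umbilical vein endothelial cells and PBMC, sampled 24 h after dosing.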

Read-out in assay [3]: Tissue Factor, F3 (gene 2152)
The assay can be described thus: BSK_LPS_TissueFactor: BioMAP Diversity Plus: LPS Assay for Tissue Factor Biomarker Activity (AID 2283084). In outline:
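Read-out: CD142 ELISA, 24 h. System: LPS-driven human endothelial/PBMC co-culture. Analysis: up- or down-signal fitted against DMSO.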

Read-out in assay [4]: Tumor necrosis factor (Homo sapiens) (UniProt P01375)
The assay is described as follows: BSK_LPS_TNFa: BioMAP Diversity Plus: LPS Assay for Tumour Necrosis Factor alpha (TNFa) Biomarker Activity (AID 2283085).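 As to AC50: TNFa protein level quantified by ELISA in the co-culture.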 In outline: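 ELISA-based TNFa endpoint in a human endothelial–PBMC co-culture sampled 24 h post-exposure. Curves were fitted in both directions using DMSO as baseline of activity.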

Read-out in assay [5]: Vascular cell adhesion molecule 1 (VCAM1), VCAM1 (gene 7412)
The assay can be described thus: BSK_LPS_VCAM1: BioMAP Diversity Plus: LPS Assay for Vascular cell adhesion molecule 1 (VCAM1) Biomarker Activity (AID 2283086). In outline: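 Measured by ELISA: VCAM-1 in LPS-activated HUVEC/PBMC co-cultures 24 h after treatment. Values reflect bidirectional fitting with DMSO as baseline.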

Read-out in another assay: CD38, CD38 (gene 952)
The assay can be described thus: BSK_SAg_CD38: BioMAP Diversity Plus: SAg Assay for CD38 Biomarker Activity (AID 2283087). In outline: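 Measures CD38 on a human endothelial/PBMC co-culture driven by SEB and TSST-1, 24 h after compound exposure, using ELISA with fluorescence detection; DMSO defines baseline for bidirectional curve fitting.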

Read-out in another assay: CD40, CD40 (gene 958)
The assay can be described thus: BSK_SAg_CD40: BioMAP Diversity Plus: SAg Assay for CD40 Biomarker Activity (AID 2283088). In outline:
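Endpoint derived by fitting increases or decreases versus DMSO controls. CD40 is detected by fluorescence ELISA in a human vascular co-culture of endothelium and PBMC at 24 h.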

Read-out in a further assay: CD69, CD69 (gene 969)
The assay can be described thus: BSK_SAg_CD69: BioMAP Diversity Plus: SAg Assay for CD69 Biomarker Activity (AID 2283089).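 As to AC50: cell surface CD69 protein quantified by ELISA with fluorescence detection.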 In outline:
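Endothelial/PBMC co-culture; chemical added; 24 h incubation; CD69 ELISA with fluorescence detection; bidirectional fit vs DMSO.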

Read-out in assay [6]: Monocyte Chemoattractant Protein-1 (MCP1), CCL2 (gene 6347)
The assay can be described thus: BSK_SAg_MCP1: BioMAP Diversity Plus: SAg Assay for Monocyte Chemoattractant Protein-1 (MCP1) Biomarker Activity (AID 2283090). In outline: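 Values derive from bidirectional fitting of ELISA-measured MCP1 against DMSO controls. Readings were taken 24 h after dosing human vascular endothelial cells co-cultured with peripheral blood mononuclear cells under superantigen stimulation.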

Read-out in assay [7]: E-selectin (Homo sapiens) (UniProt P16581)
The assay can be described thus: BSK_SAg_Eselectin: BioMAP Diversity Plus: SAg Assay for Eselectin Biomarker Activity (AID 2283091). In outline: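 Endpoint values derive from bidirectional fitting relative to DMSO, using ELISA-measured E-selectin in a human vascular co-culture (umbilical vein endothelium plus PBMC) sampled 24 h after dosing.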

Chain of E-selectin (Homo sapiens) (P16581 whole entry, looked up): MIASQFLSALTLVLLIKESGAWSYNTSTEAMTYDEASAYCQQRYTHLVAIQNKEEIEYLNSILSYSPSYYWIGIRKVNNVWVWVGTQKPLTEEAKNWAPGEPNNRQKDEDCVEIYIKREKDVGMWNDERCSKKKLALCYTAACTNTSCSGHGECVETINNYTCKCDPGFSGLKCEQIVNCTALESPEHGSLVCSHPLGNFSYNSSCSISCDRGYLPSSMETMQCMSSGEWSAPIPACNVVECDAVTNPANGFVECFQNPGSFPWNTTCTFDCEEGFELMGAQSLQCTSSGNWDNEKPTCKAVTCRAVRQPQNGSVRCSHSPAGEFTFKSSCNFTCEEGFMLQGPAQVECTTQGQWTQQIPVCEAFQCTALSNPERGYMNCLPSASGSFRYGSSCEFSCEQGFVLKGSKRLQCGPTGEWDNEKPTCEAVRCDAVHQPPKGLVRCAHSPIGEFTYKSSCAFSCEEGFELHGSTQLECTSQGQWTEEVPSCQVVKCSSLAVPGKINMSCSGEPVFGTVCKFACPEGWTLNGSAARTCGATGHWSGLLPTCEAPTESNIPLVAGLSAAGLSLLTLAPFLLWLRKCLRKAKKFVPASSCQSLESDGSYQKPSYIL
Chain of Tumor necrosis factor (Homo sapiens) (P01375 whole entry, looked up): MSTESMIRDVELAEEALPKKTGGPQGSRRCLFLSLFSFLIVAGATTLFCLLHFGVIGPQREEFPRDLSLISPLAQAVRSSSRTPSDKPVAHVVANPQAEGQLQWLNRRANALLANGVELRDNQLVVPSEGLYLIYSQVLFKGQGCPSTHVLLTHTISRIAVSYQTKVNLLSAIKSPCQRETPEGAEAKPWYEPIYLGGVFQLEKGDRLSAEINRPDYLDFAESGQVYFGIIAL

In the case of `COC(=O)c1ccc(CNS(C)(=O)=O)cc1S(=O)(=O)NC(=O)Nc1nc(OC)cc(OC)n1`, the outcome in assay [1] was “inactive”; in assay [2], “inactive”; in assay [3], “inactive”; in assay [4], “inactive”; in assay [5], “inactive”; with CD38, CD38 (gene 952) it was “inactive”. Moreover, the outcome with CD40, CD40 (gene 958) was “inactive”; in the assay with CD69, CD69 (gene 969) it was “inactive”; in [6], “inactive”; in assay [7], “inactive”.

Regarding `CCSC(=O)N(CC(C)C)CC(C)C`, the outcome is “inactive” in [1]; “inactive” in assay [2]; “inactive” in assay [3]; “inactive” in assay [4]; “inactive” in assay [5]; “inactive” with CD38, CD38 (gene 952). Also, the outcome is “inactive” with CD40, CD40 (gene 958); “inactive” in the assay with CD69, CD69 (gene 969); “inactive” in assay [6]; “inactive” in [7].

In the case of `O=C(c1ccc(O)cc1O)c1ccc(O)cc1O`, the outcome in assay [1] was “inactive”; in assay [2], “inactive”; in assay [3] it was “inactive”; in assay [4], “inactive”; in assay [5] it was “inactive”; with CD38, CD38 (gene 952), “inactive”. In addition, the outcome is “inactive” in the assay with CD40, CD40 (gene 958); “inactive” with CD69, CD69 (gene 969); “inactive” in [6]; “inactive” in assay [7].

For the compound `CCOC(=O)c1ccc(O)cc1`, the outcome is “inactive” in assay [1]; “inactive” in assay [2]; “inactive” in assay [3]; “inactive” in assay [4]; “inactive” in [5]; “inactive” in the assay with CD38, CD38 (gene 952). The outcome in the assay with CD40, CD40 (gene 958) was “inactive”; with CD69, CD69 (gene 969), “inactive”; in assay [6] it was “inactive”; in [7], “inactive”.

`CCN(Cc1c(F)cccc1Cl)c1c([N+](=O)[O-])cc(C(F)(F)F)cc1[N+](=O)[O-]`: the outcome in assay [1] is “inactive”; in [3], “inactive”; in assay [4], “inactive”; in assay [5], “inactive”; in the assay with CD40, CD40 (gene 958), “inactive”; in the assay with CD69, CD69 (gene 969), “inactive”. Besides, the outcome in [6] and in [7] was inactive. The AC50 is 11.6 µM (active) in assay [2] and 8.9 µM (active) with CD38, CD38 (gene 952).

As to `CCCCOC(=O)C(C)Oc1ccc(Oc2ccc(C(F)(F)F)cn2)cc1` (stereo not drawn), the outcome in [1] was “inactive”; in assay [2], “inactive”; in [3], “inactive”; in [4], “inactive”; in assay [5], “inactive”; with CD38, CD38 (gene 952) it was “inactive”. Moreover, the outcome with CD40, CD40 (gene 958) is “inactive”; in the assay with CD69, CD69 (gene 969) it was “inactive”; in assay [6], “inactive”; in assay [7], “inactive”.

Turning to `N[C@@H](Cc1cc(I)c(Oc2ccc(O)c(I)c2)c(I)c1)C(=O)O`, the outcome is “inactive” in assay [1]; “inactive” in assay [2]; “inactive” in assay [4]; “inactive” in assay [5]; “inactive” with CD38, CD38 (gene 952); “inactive” with CD40, CD40 (gene 958). Further, the outcome in the assay with CD69, CD69 (gene 969) was “inactive”; in assay [6], “inactive”; in [7] it was “inactive”. The half-maximal activity concentration (AC50) in assay [3] was 3.17 µM (active).

Turning to `Oc1ccc(C(c2ccc(O)cc2)C(Cl)(Cl)Cl)cc1`, the AC50 in assay [1] was 29.3 µM (active); in assay [2] it was 20 µM (active); in assay [3], 37 µM (active); in [4], 4.66 µM (active); in assay [5], 17.9 µM (active); with CD38, CD38 (gene 952), 27.4 µM (active). Moreover, the AC50 in the assay with CD40, CD40 (gene 958) is 24.4 µM (active); with CD69, CD69 (gene 969), 20 µM (active); in assay [7] it was 10.6 µM (active).

On to `O=C(c1ccccc1)C1CCCCC1`, for which the outcome is “inactive” in assay [1]; “inactive” in assay [2]; “inactive” in assay [3]; “inactive” in assay [4]; “inactive” in assay [5]; “inactive” with CD38, CD38 (gene 952). For the same compound, the outcome with CD40, CD40 (gene 958) is “inactive”; with CD69, CD69 (gene 969) it was “inactive”; in assay [6], “inactive”; in [7] it was “inactive”.

Regarding `N#CSCSc1nc2ccccc2s1`, the AC50 in assay [1] is 1.9 µM (active) and 2.28 µM (active); in assay [2] it was 2.25 µM (active) and 6.78 µM (active); in assay [3], 2.42 µM (active) and 5.42 µM (active); in [4], 992 nM (active) and 2.17 µM (active); in assay [5], 4.53 µM (active) and 9.69 µM (active); with CD38, CD38 (gene 952), 5.37 µM (active) and 5.56 µM (active). Further, the AC50 is 5.42 µM (active) and 6.26 µM (active) in the assay with CD40, CD40 (gene 958); 3.12 µM (active) and 6.36 µM (active) in the assay with CD69, CD69 (gene 969); 7.7 µM (active) and 10.5 µM (active) in assay [6]; 5.69 µM (active) and 8.52 µM (active) in [7].

Take `CCOC(=O)COc1cc(-n2ncc(C(F)(F)F)c(C)c2=O)c(F)cc1Cl`: the outcome in [1] was “inactive”; in assay [2], “inactive”; in assay [3] it was “inactive”; in assay [4] it was “inactive”; in assay [5], “inactive”; in the assay with CD38, CD38 (gene 952), “inactive”. Besides, the outcome was “inactive” with CD40, CD40 (gene 958); “inactive” in the assay with CD69, CD69 (gene 969); “inactive” in assay [6]; “inactive” in assay [7].

With `CCCCC(CC)CN1C(=O)C2C3C=CC(C3)C2C1=O` (stereo not drawn), the result in [1], in assay [3], in assay [6] and in assay [7] was inactive. Moreover, the AC50 was 15.5 µM (active) in [2]; 0.237 µM (active) in [4]; 20 µM (active) in assay [5]; 26.3 µM (active) with CD38, CD38 (gene 952); 20 µM (active) with CD69, CD69 (gene 969).

As for `COC(=O)c1cccc(C)c1S(=O)(=O)NC(=O)Nc1nc(OCC(F)(F)F)nc(N(C)C)n1`, the outcome in [1] is “inactive”; in assay [2] it was “inactive”; in [3], “inactive”; in [4], “inactive”; in [5] it was “inactive”; with CD38, CD38 (gene 952), “inactive”. Besides, the outcome is “inactive” with CD40, CD40 (gene 958); “inactive” with CD69, CD69 (gene 969); “inactive” in assay [6]; “inactive” in [7].

As to `CCCOC(=O)c1ccc(C(=O)OCCC)nc1`, the outcome is “inactive” in [1]; “inactive” in assay [2]; “inactive” in assay [3]; “inactive” in assay [4]; “inactive” in assay [5]; “inactive” with CD69, CD69 (gene 969). Further, the outcome in [6] and in [7] was inactive. Further, the AC50 in the assay with CD38, CD38 (gene 952) was 0.624 µM (active); in the assay with CD40, CD40 (gene 958), 3.09 µM (active).

On to `COC(=O)c1ccccc1S(=O)(=O)NC(=O)Nc1nc(OC(F)F)cc(OC(F)F)n1`, for which the outcome in [1] was “inactive”; in assay [2], “inactive”; in [3], “inactive”; in assay [5], “inactive”; with CD38, CD38 (gene 952), “inactive”; with CD40, CD40 (gene 958), “inactive”. Further, the outcome with CD69, CD69 (gene 969) is “inactive”; in [6], “inactive”; in assay [7], “inactive”. Moreover, the AC50 in assay [4] is 12 µM (active).

Take `O=C(O)C1(C(=O)Nc2ccc(Cl)cc2Cl)CC1`: the AC50 in [1] is 7.72 µM (active); with CD38, CD38 (gene 952), 5.3 µM (active); with CD69, CD69 (gene 969), 9.21 µM (active). Besides, the outcome in assay [2] was “inactive”; in assay [3], “inactive”; in assay [4] it was “inactive”; in assay [5], “inactive”; in the assay with CD40, CD40 (gene 958), “inactive”; in assay [6] it was “inactive”. The result in [7] was inactive.
